According to PubChem BioAssay AID1159580 (chemical genetic matrix, 2015):
“And” between values parts separate entries of the source, which are not always exact repeats. Identical values can stand only once. The whole screen tested about 5,500 compounds, of which about 2,000 (36%) were called active. Another 18% or so got no clear call; they are omitted. Rule as the data show it: active = normalized growth mostly below about 0.91 (no sharp cut-off); inconclusive = no clear call, values can overlap the other calls; inactive = mostly above about 0.92. Some of the results follow.

Assay: chemical genetic growth profiling, strain panel (AID 1159580);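 also: tested at 20 µM; growth read once vehicle control cultures reached saturation at 30 °C; 1 = growth at the plate median or of vehicle wells; lower values mean less growth of the strain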
Details: S. cerevisiae deletion strains, growth OD

Measured: normalized growth

COc1ccccc1OCC(O)COC(N)=O (stereo not drawn)
inactive: locus YAL013W, strain DEP1, stronger effect = lower value 0.997 | locus YAL021C, strain ccr4, stronger effect = lower value 0.991 | locus YAL026C, strain drs2, stronger effect = lower value 0.99 | locus YAL030W, strain snc1, stronger effect = lower value 0.996 | locus YBL061C, strain skt5, stronger effect = lower value 0.989 | locus YBR009C, strain hhf1, stronger effect = lower value 0.97 | locus YBR021W, strain FUR4, stronger effect = lower value 1.02 | locus YBR023C, strain chs3, stronger effect = lower value 0.966 | locus YBR171W, strain sec66, stronger effect = lower value 0.981 | locus YBR229C, strain ROT2, stronger effect = lower value 1 | locus YBR231C, strain swc5, stronger effect = lower value 0.992 | locus YBR279W, strain paf1, stronger effect = lower value 0.976 | locus YCL011C, strain gbp2, stronger effect = lower value 0.979 | locus YCL016C, strain dcc1, stronger effect = lower value 0.962 | locus YCL029C, strain bik1, stronger effect = lower value 0.997 | locus YCL061C, strain MRC1, stronger effect = lower value 0.973 | locus YCL069W, strain vba3, stronger effect = lower value 0.996 | locus YCR088W, strain abp1, stronger effect = lower value 0.985 | locus YDL005C, strain med2, stronger effect = lower value 0.987 | locus YDL035C, strain GPR1, stronger effect = lower value 1 | locus YDL040C, strain nat1, stronger effect = lower value 0.992 | locus YDL074C, strain BRE1, stronger effect = lower value 0.995 | locus YDL101C, strain DUN1, stronger effect = lower value 0.997 | locus YDL134C, strain PPH21, stronger effect = lower value 1.01 | locus YDL185W, strain tfp1, stronger effect = lower value 0.957 | locus YDL192W, strain arf1, stronger effect = lower value 0.977 | locus YDR001C, strain nth1, stronger effect = lower value 0.991 | locus YDR069C, strain doa4, stronger effect = lower value 0.996 | locus YDR101C, strain arx1, stronger effect = lower value 1.04 | locus YDR137W, strain rgp1, stronger effect = lower value 0.965 | locus YDR159W, strain sac3, stronger effect = lower value 1.01 | locus YDR162C, strain NBP2, stronger effect = lower value 1 | locus YDR195W, strain ref2 1.01 | locus YDR297W, strain sur2, stronger effect = lower value 0.996 | locus YDR318W, strain mcm21, stronger effect = lower value 0.993 | locus YDR334W, strain swr1, stronger effect = lower value 0.978 | locus YDR335W, strain msn5, stronger effect = lower value 0.993 | locus YDR388W, stronger effect = lower value 1 | locus YDR392W, strain spt3, stronger effect = lower value 0.918 | locus YDR502C, strain sam2, stronger effect = lower value 0.997 | locus YEL003W, strain gim4, stronger effect = lower value 1 | locus YEL037C, strain rad23, stronger effect = lower value 0.985 | locus YEL061C, strain CIN8 (second series), stronger effect = lower value 0.984 | locus YEL061C, strain CIN8, stronger effect = lower value 0.98 | locus YER015W, strain faa2, stronger effect = lower value 0.974 | locus YER016W, strain bim1, stronger effect = lower value 1.02 | locus YER110C, stronger effect = lower value 0.983 | locus YER111C, strain swi4, stronger effect = lower value 0.981 | locus YER155C, strain BEM2 (second series), stronger effect = lower value 1 | locus YER155C, strain BEM2, stronger effect = lower value 0.993 | locus YER167W, strain BCK2, stronger effect = lower value 0.99 | locus YFR010W, strain ubp6, stronger effect = lower value 0.987 | locus YGL078C, strain dbp3, stronger effect = lower value 0.984 | locus YGL086W, strain mad1, stronger effect = lower value 1.02 | locus YGL167C, strain pmr1, stronger effect = lower value 0.983 | locus YGL173C, strain kem1, stronger effect = lower value 0.992 | locus YGL227W, strain vid30, stronger effect = lower value 0.988 | locus YGL240W, strain doc1, stronger effect = lower value 1.02 | locus YGL248W, strain PDE1, stronger effect = lower value 0.999 | locus YGL253W, strain hxk2, stronger effect = lower value 0.985 | locus YGR078C, strain PAC10, stronger effect = lower value 1 | locus YGR135W, strain pre9, stronger effect = lower value 0.961 | locus YGR229C, strain SMI1, stronger effect = lower value 1 | locus YGR252W, strain gcn5, stronger effect = lower value 0.988 | locus YHR013C, strain ard1, stronger effect = lower value 0.952 | locus YHR027C, strain rpn1, stronger effect = lower value 1 | locus YHR030C, strain SLT2, stronger effect = lower value 0.996 and 1.06 | locus YHR079C, strain IRE1 (second series), stronger effect = lower value 0.991 | locus YHR079C, strain IRE1, stronger effect = lower value 1.05 | locus YHR094C, strain hxt1, stronger effect = lower value 1 | locus YHR129C, strain ARP1, stronger effect = lower value 1 | locus YHR142W, strain chs7, stronger effect = lower value 0.965 | locus YHR200W, strain rpn10, stronger effect = lower value 0.985 | locus YIL066C, strain RNR3, stronger effect = lower value 1 | locus YIL073C, strain SPO22, stronger effect = lower value 0.94 | locus YIL125W, strain kgd1, stronger effect = lower value 0.999 | locus YIR030C, strain dcg1, stronger effect = lower value 0.985 | locus YJL092W, strain hpr5, stronger effect = lower value 0.984 | locus YJL095W, strain BCK1 (second series), stronger effect = lower value 0.991 | locus YJL095W, strain BCK1, stronger effect = lower value 0.991 and 1.03 | locus YJL115W, strain asf1, stronger effect = lower value 0.975 | locus YJL129C, strain trk1, stronger effect = lower value 0.972 | locus YJL134W, strain LCB3, stronger effect = lower value 0.99 | locus YJL154C, strain vps35, stronger effect = lower value 0.992 | locus YJL164C, strain tpk1, stronger effect = lower value 0.97 | locus YJL166W, strain qcr8, stronger effect = lower value 0.96 | locus YJL168C, strain set2, stronger effect = lower value 1 | locus YJL187C, strain SWE1 (second series), stronger effect = lower value 1 | locus YJL187C, strain SWE1, stronger effect = lower value 0.99 | locus YJR043C, strain POL32, stronger effect = lower value 1.02 | locus YJR066W, strain TOR1, stronger effect = lower value 0.984 | locus YKL009W, strain mrt4, stronger effect = lower value 0.973 | locus YKL068W, stronger effect = lower value 0.989 | locus YKL085W, strain MDH1 (second series), stronger effect = lower value 0.982 | locus YKL085W, strain MDH1, stronger effect = lower value 0.982 | locus YKL160W, strain elf1, stronger effect = lower value 0.965 | locus YKL190W, strain CNB1, stronger effect = lower value 0.976 | locus YKR001C, strain vps1, stronger effect = lower value 1 | locus YKR026C, strain gcn3, stronger effect = lower value 0.992 | locus YKR091W, strain srl3, stronger effect = lower value 0.981 | locus YLL001W, strain dnm1, stronger effect = lower value 0.968 | locus YLL026W, stronger effect = lower value 0.995 | locus YLL041C, strain sdh2, stronger effect = lower value 0.998 | locus YLR027C, strain aat2, stronger effect = lower value 0.997 | locus YLR039C, strain RIC1, stronger effect = lower value 0.941 | locus YLR058C, strain SHM2, stronger effect = lower value 0.999 | locus YLR102C, strain apc9, stronger effect = lower value 0.991 | locus YLR113W, strain HOG1, stronger effect = lower value 1.02 | locus YLR221C, strain rsa3, stronger effect = lower value 0.965 | locus YLR258W, strain gsy2, stronger effect = lower value 0.974 | locus YLR262C, strain YPT6 (second series), stronger effect = lower value 0.966 | locus YLR262C, strain YPT6, stronger effect = lower value 0.985 | locus YLR268W, strain sec22, stronger effect = lower value 0.99 | locus YLR320W, strain mms22, stronger effect = lower value 0.964 | locus YLR330W, strain CHS5, stronger effect = lower value 0.991 | locus YLR342W, strain FKS1 (second series), stronger effect = lower value 1.01 | locus YLR342W, strain FKS1, stronger effect = lower value 0.981 | locus YLR357W, strain rsc2, stronger effect = lower value 0.963 | locus YLR370C, strain arc18, stronger effect = lower value 0.987 | locus YLR371W, strain rom2, stronger effect = lower value 1 | locus YLR384C, strain iki3, stronger effect = lower value 0.979 | locus YLR418C, strain cdc73, stronger effect = lower value 0.988 | locus YML016C, strain PPZ1, stronger effect = lower value 1 | locus YML032C, strain rad52, stronger effect = lower value 1 | locus YML120C, strain ndi1, stronger effect = lower value 0.958 | locus YML124C, strain tub3, stronger effect = lower value 0.988 | locus YMR058W, strain fet3, stronger effect = lower value 0.991 | locus YMR078C, strain ctf18, stronger effect = lower value 0.986 | locus YMR125W, strain sto1, stronger effect = lower value 0.971 | locus YMR129W, stronger effect = lower value 0.988 | locus YMR205C, strain PFK2, stronger effect = lower value 0.964 | locus YMR223W, strain ubp8, stronger effect = lower value 0.964 | locus YMR231W, strain pep5, stronger effect = lower value 0.983 | locus YMR307W, strain GAS1, stronger effect = lower value 1.02 | locus YNL067W, strain RPL9B, stronger effect = lower value 0.986 | locus YNL071W, strain lat1, stronger effect = lower value 0.982 | locus YNL128W, strain TEP1, stronger effect = lower value 0.977 | locus YNL153C, strain GIM3, stronger effect = lower value 1.01 | locus YNL183C, strain NPR1, stronger effect = lower value 0.976 | locus YNL209W, strain ssb2, stronger effect = lower value 0.984 | locus YNL233W, strain BNI4, stronger effect = lower value 0.995 | locus YNL248C, strain rpa49, stronger effect = lower value 0.985 | locus YNL250W, strain rad50, stronger effect = lower value 0.967 | locus YNL271C, strain bni1, stronger effect = lower value 0.977 | locus YNL298W, strain CLA4, stronger effect = lower value 0.99 | locus YNL307C, strain MCK1, stronger effect = lower value 0.999 | locus YNL322C, strain KRE1 (second series), stronger effect = lower value 0.987 | locus YNL322C, strain KRE1, stronger effect = lower value 0.997 | locus YNR049C, strain mso1, stronger effect = lower value 0.99 | locus YNR052C, strain pop2, stronger effect = lower value 0.992 | locus YOL006C, strain TOP1, stronger effect = lower value 1.01 | locus YOL012C, strain htz1 0.742 | locus YOL147C, strain pex11, stronger effect = lower value 0.987 | locus YOR001W, strain rrp6, stronger effect = lower value 1.01 | locus YOR061W, strain CKA2, stronger effect = lower value 1 | locus YOR069W, strain VPS5, stronger effect = lower value 0.992 | locus YOR070C, strain gyp1, stronger effect = lower value 0.988 | locus YOR080W, strain dia2, stronger effect = lower value 0.987 | locus YOR083W, strain WHI5, stronger effect = lower value 0.954 | locus YOR106W, strain vam3, stronger effect = lower value 0.955 | locus YOR136W, strain idh2, stronger effect = lower value 0.989 | locus YOR144C, strain elg1, stronger effect = lower value 0.997 | locus YOR184W, strain ser1, stronger effect = lower value 0.989 | locus YOR231W, strain MKK1, stronger effect = lower value 1.04 | locus YOR265W, strain rbl2, stronger effect = lower value 0.992 | locus YOR270C, strain vph1, stronger effect = lower value 0.972 | locus YOR290C, strain snf2, stronger effect = lower value 0.886 | locus YOR316C, strain cot1, stronger effect = lower value 0.984 | locus YPL051W, strain arl3, stronger effect = lower value 1.01 | locus YPL078C, strain atp4, stronger effect = lower value 0.97 | locus YPL106C, strain sse1, stronger effect = lower value 0.978 | locus YPL240C, strain hsp82, stronger effect = lower value 0.996 | locus YPL256C, strain CLN2, stronger effect = lower value 1.06 | locus YPR119W, strain clb2, stronger effect = lower value 0.991 | locus YPR141C, strain kar3, stronger effect = lower value 0.966 | locus YPR163C, strain tif3, stronger effect = lower value 0.988 | locus YPR167C, strain met16, stronger effect = lower value 0.995 | strain wtn01, stronger effect = lower value 0.991
